In the library only some 7.9% were active in any assay of this set; here they are far more common.
HCMV inh: inhibitors of human cytomegalovirus; HFF cells, HCMV-luciferase reporter, 72 h; active compounds read low; activity change, negative = inhibition, % at 57.5 µM; actives 4.5% (n = 410,000); in the data active = activity change below about -60%; inconclusive = no clear call, values can overlap the other calls; inactive = above about -39%
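Luciferase read-out from HCMV-luciferase-infected HFFs (MOI 1 PFU/cell) 72 h post infection at 37C; compounds added after 16 h cell attachment; activity normalized between buffer-only basal and Salinomycin (10uM) inhibitor controls.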
MARV entry inh: inhibitors of Marburg virus binding or cell entry. Potency, µM (highest dose often 37.8 µM), usual class: inhibitors. AID 540276. Marburg virus pseudotyped entry inhibition, cell reporter. actives 1.8% (n = 300,000); calls by dose curve; tested in HEK293 cells
FMDV inh: foot and mouth disease virus antiviral activity. actives 1.2% (n = 410,000). AID 1159524. Potency, µM (series often up to 57.9 µM), usual class: inhibitors. FMDV antiviral cell-based qHTS; calls by dose curve; tested in HEK293T cells; also: read-out not given here; nearly all actives have a fitted effect of over 45% in size
LASV entry inh: inhibitors of Lassa virus binding or cell entry; Potency, µM (series often up to 37.9 µM), hits mostly inhibitors; actives 1.2% (n = 300,000); Lassa virus pseudotype entry inhibition, cell reporter; calls by dose curve; tested in HEK293 cells; also: nearly all actives have a fitted effect of over 50% in size
HCV inh: blocks hepatitis C virus; Huh7.5.1 HCVcc-Cre infection, luciferase reporter, 44 h; Potency, µM (titrated, usually from 41.8 µM), usual class: inhibitors; actives 3.4% (n = 340,000); AID 651820; active = well fitted inhibition curve with a large enough effect; inconclusive = small, poorly fitted or top-dose-only effect, or another doubt; inactive = no such curve, though single readings can be large or run the other way
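Infectious HCV cell culture screen: compound-treated cells (1,000/well, pre-plated 4 h) are infected with HCVcc-Cre at roughly 0.5 moi and grown 44 h. Infection is quantified by luciferase signal after 15 min substrate incubation at room temperature.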
Of the large screens only hits and unclear results are named; the others gave an inactive call; ! = repeats disagree.

O=S(=O)(c1ccc(SCCOc2ccc(F)cc2)nc1)N1CCCC1	HCMV inh inconclusive, FMDV inh inconclusive, HCV inh 15.8µM (no result: MARV entry inh, LASV entry inh)
Cc1cccc(-c2cc3nc(C)cc(C)n3n2)c1	MARV entry inh inconclusive, LASV entry inh inconclusive, HCV inh 10µM
Cc1cccc(-c2cc3nc(C)cc(NCCCN(C)C)n3n2)c1	MARV entry inh inconclusive, LASV entry inh inconclusive, HCV inh 2.5µM
COc1ccc(OC)c(NC(=O)C2CCN(c3cc(-c4ccccc4)nc4ncnn34)CC2)c1	HCMV inh inconclusive, MARV entry inh inconclusive, HCV inh 14.1µM
COc1ccc(OC)c(NC(=O)Cn2c(=O)cc(-c3ccccc3)c3c(C)nn(C)c32)c1	FMDV inh inconclusive (no result: MARV entry inh, HCV inh)
CCc1nn(CC(=O)Nc2cc(C)ccc2C)c(=N)s1	none
Cc1ccc(-c2nnc(SCC(=O)NC3CCS(=O)(=O)C3)nc2-c2ccc(C)cc2)cc1 (configuration not stated)	none
CCOC(=O)c1ccccc1Nc1cn(C(C)=O)c2ccccc12	LASV entry inh inconclusive
Cc1ccc(C(=O)/C=C2\NCC(C)NC2=O)cc1 (configuration not stated)	MARV entry inh 5.6µM, LASV entry inh 8.9µM
CCn1c(Nc2ccccc2Cl)nc2ccccc21	none
FC(F)(F)c1cnc(N2CCN(C(=S)NCc3ccccc3)CC2)c(Cl)c1	MARV entry inh 12.6µM, LASV entry inh inconclusive
OC(c1ccc(F)cc1)C(CN1CCOCC1)c1ccccc1 (configuration not stated)	none
c1ccc(-c2csc3ncn4nnnc4c23)cc1	HCMV inh -100
O=[N+]([O-])c1cccc(-n2nncc2-c2ccccc2)c1	none
COc1cc(NC(=O)c2csc(C(O)c3ccc(C(C)(C)C)cc3)n2)cc(OC)c1OC (configuration not stated)	none (no result: MARV entry inh, FMDV inh, LASV entry inh, HCV inh)
O=C(CSCc1cc(=O)c2cc(F)ccc2[nH]1)Nc1ccccc1Cl	none (no result: MARV entry inh, HCV inh)
CC(=O)NCc1ccc(C(=O)CCl)cc1	FMDV inh 32µM, HCV inh inconclusive
CCOc1ccccc1C(=O)N[C@H](C(=O)OCc1cc(=O)oc2cc(C)ccc12)C(C)C	MARV entry inh inconclusive, HCV inh 10µM
CC(=O)N1CCN2C(=O)C1CCCC(=O)c1cc(C(C)C)ccc12 (configuration not stated)	HCMV inh -67.4
Cc1cc(C)c(C#N)c(SCC(O)COc2ccc(Br)cc2)n1 (configuration not stated)	HCV inh inconclusive
COc1cc(NC(=O)CC(C)S(=O)(=O)c2cc3c4c(c2)CCN4C(=O)CC3)cc(OC)c1 (configuration not stated)	none (no result: MARV entry inh, HCV inh)
Cc1cccc(-n2c(SCC(=O)N3CC(=O)Nc4ccccc43)nc3ccccc3c2=O)c1C	HCMV inh -64, FMDV inh inconclusive, HCV inh inconclusive (no result: LASV entry inh)
Cc1c(Cl)cccc1N/C(SCC(=O)N1CCCCCC1)=C(/C#N)c1nc2ccccc2s1	HCMV inh -101, MARV entry inh 11µM, FMDV inh inconclusive, LASV entry inh inconclusive, HCV inh inconclusive
COc1cccc(-c2ccc(NC(=O)C3CCCN(Cc4cc(C)[nH]n4)C3)cc2)c1 (configuration not stated)	HCMV inh inconclusive, MARV entry inh inconclusive, HCV inh inconclusive
CCOc1cc(CNc2ccc3c(c2)OCCO3)cc(Br)c1OCC	HCMV inh -86.2, MARV entry inh inconclusive, FMDV inh 31.6µM, HCV inh 2µM
COc1ccc(CC(=O)Nc2nc(-c3ccccc3)c(C(C)=O)s2)cc1OC	HCMV inh inconclusive, MARV entry inh 11.2µM, LASV entry inh inconclusive, HCV inh 12.6µM
O=C(Cc1cn2ccsc2n1)OCc1ccccc1	MARV entry inh 7.1µM, LASV entry inh 5µM
O=C(Nc1cccnc1)c1cc(S(=O)(=O)N2CCCCC2)c(Cl)cc1Cl	FMDV inh inconclusive (no result: LASV entry inh)
Cc1ccc(C(=O)CC(=O)c2cc(Cl)ccc2O)cc1	HCMV inh inconclusive, MARV entry inh inconclusive, HCV inh 13µM
O=C(OCC(=O)N1N=C(c2ccc(Cl)cc2)CC1c1ccco1)c1cncc(Br)c1 (configuration not stated)	none
COc1ccc(-n2c(O)c(/C(C)=N/N3CCCCCC3)c(=O)[nH]c2=O)cc1	HCMV inh inconclusive, MARV entry inh inconclusive, LASV entry inh 2.2µM
Nc1ccn([C@@H]2O[C@H](C(=O)N3CCCN(Cc4ccccc4F)CC3)[C@@H](O)[C@H]2O)c(=O)n1	none (no result: MARV entry inh, LASV entry inh, HCV inh)
Cn1c(CN2CCOCC2)nc2cc(NC(=O)c3ccccc3Cl)ccc21	none (no result: FMDV inh)
Cc1cccc(C(=O)N2CCCC(Nc3ccc(C)c(C)c3)C2)n1 (configuration not stated)	none (no result: MARV entry inh, LASV entry inh)
O=C(/C=C/c1ccc(-c2cccc([N+](=O)[O-])c2)o1)N1CCOCC1	HCMV inh -61, MARV entry inh inconclusive, HCV inh inconclusive
Cc1ccc(CCNC(=O)CCCc2nnc3n(C)c(=O)c4sccc4n23)cc1	none (no result: HCV inh)
O=S(=O)(c1ccc(OC(F)(F)F)cc1)N1CCC(c2nnnn2-c2ccc(F)cc2)CC1	HCMV inh -73.1 (no result: HCV inh)
CN(C)S(=O)(=O)c1ccc(NC(=O)c2ccc(Br)o2)cc1	LASV entry inh inconclusive (no result: HCMV inh)
COc1cc2c(cc1NC(=O)CSc1ccc(Cl)cc1)oc1ccccc12	HCV inh 10µM
COCCNC(=O)c1ccc2c(=O)n(Cc3ccco3)c(SCC(=O)Nc3ccc(OC)cc3OC)nc2c1	HCMV inh inconclusive, HCV inh inconclusive (no result: MARV entry inh, LASV entry inh)
CCC1Nc2ncnc(N3CCN(c4ccccc4)CC3)c2N(Cc2ccc(C)cc2)C1=O (configuration not stated)	HCV inh 2.8µM (no result: MARV entry inh, LASV entry inh)
CCOc1ccc(CCN2C(=S)N([C@@H](CC(C)C)CN3CCCC3CN3C(=S)NC[C@@H]3Cc3ccc(O)cc3)C[C@@H]2Cc2ccccc2)cc1 (some centres not stated)	HCV inh 10µM (no result: MARV entry inh, LASV entry inh)
CCCc1cc(=O)oc2cc(C)cc(OCC(=O)NCCN3CCOCC3)c12	none (no result: MARV entry inh, LASV entry inh)
O=C(NC1CCCCC1)c1cccc(OCc2ccccc2)c1	HCMV inh inconclusive, HCV inh 14µM
CC1(C)Cc2c(sc3ncn(N)c(=N)c23)CO1	none
O=C(Nc1ccc(F)cc1F)c1ccc(CN2CC(=O)N3CCCCC3C2=O)cc1 (configuration not stated)	none (no result: MARV entry inh, HCV inh)
Cc1cc(C(=O)Nc2ccc(C(C)C)cc2)c2c(C)nn(-c3ccccc3)c2n1	LASV entry inh inconclusive (no result: MARV entry inh, HCV inh)
O=C1CCC[C@H]2[C@@H](Cc3ccccc3)[C@@H](NCc3cccs3)CC[C@]23CCCN13	none (no result: MARV entry inh, FMDV inh, LASV entry inh, HCV inh)
CCOC(=O)COn1c(=O)c(-c2ccccc2)[n+]([O-])c2ccccc21	none
COc1ccc2c(c1)CC/C(=C\c1ccc(OC)c(Cn3nc(C)cc3C)c1)C2=O	MARV entry inh inconclusive, FMDV inh inconclusive, LASV entry inh inconclusive, HCV inh 3.98µM
CCOC(=O)N1CCN(c2ncnc3c2[nH]c2ccc(F)cc23)CC1	HCMV inh -81.0, MARV entry inh inconclusive, FMDV inh 14.1µM, HCV inh 8.91µM
N#C/C(=C(/O)COC(=O)COc1cccc(Br)c1)c1nc2ccccc2[nH]1	HCMV inh -78 (no result: MARV entry inh, LASV entry inh)
